Hits are enriched below; roughly 9.8% of the tested compounds scored in any of these assays.
HttQ103 aggreg: mutant huntingtin aggregation inhibition | PC12 HttQ103-GFP aggregates, Acumen cytometry, 40 h | Potency, µM (doses to about 46.1 µM), usual class: inhibitors | actives 1.1% (n = 220,000); also: nearly all actives have a fitted effect of over 60% in size
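Aggregate formation scored by laser-scanning cytometer (488 excitation, 500–530 emission) in lysed PC12 cells expressing Q103-GFP after 100 nM tebufenozide induction; library tested in dose series, with ATPLite reagent added in the multiplex.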
CBFb-RUNX1 inh: CBF-beta/RUNX1 interaction disruption; Q01196+Q13951; AlphaScreen CBFb-His/RUNX1-biotin binding, biochemical; Potency, µM (series often up to 59.8 µM), actives largely listed as inhibitors; 230,000 tested, under 10 active; AID 1477
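His-tagged CBF-beta and biotinylated RUNX1 (30 nM each) were premixed 20 min at room temperature, exposed to compound for 15 min, then given nickel-chelate and streptavidin AlphaScreen beads (50 ng each). After 90 min, AlphaScreen signal was read.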
ALDH1A1 inh: blocks purified human ALDH1A1 activity; P00352; Purified ALDH1A1, NADH fluorescence, propionaldehyde substrate; Potency, µM (top dose mostly 75.3 µM), usual class: inhibitors; actives 7.3% (n = 220,000); AID 1030; active = well fitted inhibition curve with a large enough effect, not every such curve was filed as active; inconclusive = small, poorly fitted or top-dose-only effect, or another doubt; inactive = no such curve, though single readings can be large or run the other way
Target sequence (P00352 whole entry, looked up): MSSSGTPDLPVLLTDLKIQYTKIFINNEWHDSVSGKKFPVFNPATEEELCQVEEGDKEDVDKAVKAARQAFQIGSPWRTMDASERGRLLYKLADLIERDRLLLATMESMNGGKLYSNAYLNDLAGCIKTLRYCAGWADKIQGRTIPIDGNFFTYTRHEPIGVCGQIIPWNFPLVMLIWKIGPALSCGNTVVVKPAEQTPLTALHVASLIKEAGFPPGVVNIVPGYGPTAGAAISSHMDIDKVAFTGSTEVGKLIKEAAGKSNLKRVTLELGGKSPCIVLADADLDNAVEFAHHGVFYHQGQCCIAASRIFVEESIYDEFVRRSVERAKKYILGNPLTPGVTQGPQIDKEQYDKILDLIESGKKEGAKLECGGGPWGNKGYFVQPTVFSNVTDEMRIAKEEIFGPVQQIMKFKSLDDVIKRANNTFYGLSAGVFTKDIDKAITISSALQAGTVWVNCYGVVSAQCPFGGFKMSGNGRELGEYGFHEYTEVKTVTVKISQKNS
JMJD2E inh: inhibitors of human JMJD2E histone demethylase; B2RXH2; JMJD2E catalytic domain, FDH-coupled NADH fluorescence (FDH is formaldehyde dehydrogenase); Potency, µM (highest dose often 57.1 µM), usual class: inhibitors; actives 1.6% (n = 230,000); AID 2147; active = well fitted inhibition curve with a large enough effect, not every such curve was filed as active; inconclusive = small, poorly fitted or top-dose-only effect, or another doubt; inactive = no such curve, though single readings can be large or run the other way; also: nearly all actives have a fitted effect of over 50% in size
HPGD block: blocks human HPGD enzyme activity | actives 4.3% (n = 150,000) | purified HPGD, NADH fluorescence kinetic, PGE2 substrate | AID 894 | P15428 | Potency, µM, usual class: inhibitors; active = well fitted inhibition curve with a large enough effect, not every such curve was filed as active; inconclusive = small, poorly fitted or top-dose-only effect, or another doubt; inactive = no such curve, though single readings can be large or run the other way
Target sequence (P15428 whole entry, looked up): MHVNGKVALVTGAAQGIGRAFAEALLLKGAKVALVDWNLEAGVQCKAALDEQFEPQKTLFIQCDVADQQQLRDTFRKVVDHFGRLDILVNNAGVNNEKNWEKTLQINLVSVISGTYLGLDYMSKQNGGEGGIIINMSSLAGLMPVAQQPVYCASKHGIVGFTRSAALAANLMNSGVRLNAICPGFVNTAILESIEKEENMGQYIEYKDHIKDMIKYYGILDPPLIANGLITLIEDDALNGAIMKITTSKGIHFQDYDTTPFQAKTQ
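20 nM HPGD preincubated 15 min at room temperature with compound in 50 mM Tris-HCl pH 8, 0.01% Tween 20. Started with 1 mM NAD+ and 30 uM prostaglandin E2; NADH fluorescence (360/450 nm) read 5 times over 30-s intervals, last minus first.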
HTT ATP protect: protects HTT-Q103 PC12 cells, measured by ATP. PC12 HTT-Q103 induced, cytoprotection, ATP luminescence, 40 h. Potency, µM (top dose mostly 56.4 µM), actives largely listed as activators. actives 0.14% (n = 230,000); also: nearly all actives have a fitted effect of over 45% in size
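Stable PC12 Q103-GFP cells in serum-supplemented, phenol red-free DMEM; induction by tebufenozide at 100 nM final; compound dose series; cell viability quantified luminescently from ATP.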
Each line names hits and unclear results; the compound was inactive in the other large screens; ! = not confirmed by another sample. Unless noted, calls follow the shape of the dose curve; as a rule, active = well fitted curve in the direction sought with a large enough effect; inconclusive = small, poorly fitted or top-dose-only effect, or another doubt; inactive = no such curve, though single readings can be large; an effect the other way counts as inactive or inconclusive.

O=c1cc(-c2ccc(O)cc2)oc2cc(O)cc(O)c12	CBFb-RUNX1 inh inconclusive, ALDH1A1 inh 1.78µM!, JMJD2E inh 11.2µM!, HPGD block 31.6µM!, HTT ATP protect inconclusive (no result: HttQ103 aggreg)
COc1ccc(NC(=S)NCCSc2ccc(Cl)cc2)c(OC)c1	HttQ103 aggreg inconclusive, ALDH1A1 inh 20µM, HPGD block 16µM
CCN(CC)c1ccc(C2C(C(=O)OC)=C(C)NC(C)=C2C(=O)OC)cc1	ALDH1A1 inh inconclusive, HPGD block inconclusive
c1ccc(OCCOCCN2CCN(C(c3ccccc3)c3ccccc3)CC2)cc1	ALDH1A1 inh inconclusive
COCc1cc(=O)[nH]c(/N=C(\N)Nc2c(F)cccc2F)n1	none (no result: ALDH1A1 inh, HPGD block)
CC(C)Nc1nnc(SCC(=O)NCc2ccc3c(c2)OCO3)s1	ALDH1A1 inh 18µM (no result: HPGD block)
O=C(Nc1ccccc1)Nc1ccc2snnc2c1	HttQ103 aggreg 11µM, ALDH1A1 inh inconclusive, JMJD2E inh inconclusive
CC(Sc1ccc2ccccc2c1)C(=O)NC(N)=O (centres undefined)	none (no result: HPGD block)
OCCN1CCN(C(=S)c2ccc(Cl)c(Cl)c2)CC1	ALDH1A1 inh inconclusive, HPGD block 14µM
COc1ccc(NC(=S)Nc2ccc3cn[nH]c3c2)cc1	ALDH1A1 inh inconclusive, JMJD2E inh inconclusive (no result: HPGD block)
O=C(CN(CCc1ccccc1)C(=O)Cn1nnc(-c2cccs2)n1)NCc1ccco1	ALDH1A1 inh 12.6µM
Cc1ccc(C)c(C(=O)COC(=O)c2ccc(Br)o2)c1	none
CCOc1cc(C=O)cc(Br)c1OCC(N)=O	ALDH1A1 inh 7.9µM (no result: HPGD block)
CCCS(=O)(=O)c1nc(S(=O)(=O)c2ccc(C)cc2)c(NCCCN2CCOCC2)s1	ALDH1A1 inh 14µM
COc1ccccc1-n1cnnc1SCC(=O)Nc1cc(C)on1	ALDH1A1 inh 5µM (no result: HPGD block)
O=c1[nH]c(-c2ccc(Cl)cc2)cs1	ALDH1A1 inh inconclusive (no result: HPGD block)
CN(C(=O)Nc1cccc(C(F)(F)F)c1)C1CCCCC1	none (no result: HPGD block)
CN1/C(=C/C=N/n2cnnc2)C(C)(C)c2ccccc21	JMJD2E inh inconclusive
CCOC(=O)c1c(C)n(-c2ccc(C)cc2)c2ccc(OCC(O)CNCC3CCCO3)cc12 (centres undefined)	HttQ103 aggreg inconclusive, ALDH1A1 inh inconclusive, JMJD2E inh 28.2µM (no result: HPGD block)
COC(=O)c1cc2sccc2n1CC(=O)N1CCCc2ccccc21	none
Cc1nc(C)c(/C(O)=C/c2nc3ccc([N+](=O)[O-])cc3oc2=O)o1	ALDH1A1 inh 0.4µM, JMJD2E inh inconclusive (no result: HPGD block)
CC(Oc1ccccc1)C(=O)NC1=NCCS1 (centres undefined)	none (no result: HPGD block)
O=C(/C=C/c1cccs1)Nc1scc(-c2ccccc2)c1C(=O)O	ALDH1A1 inh 22µM, JMJD2E inh 5µM (no result: HPGD block)
COC(=O)C1=C(C)NC(C)=C(C(=O)OC)C1c1ccc(-c2cc(Cl)ccc2Cl)o1	ALDH1A1 inh inconclusive, JMJD2E inh inconclusive
CCCCCCCCCCn1c2c(c(=N)c3c1CCC3)CCC2	HttQ103 aggreg 1µM
CC1(C)Cc2ccccc2-c2nnc(SCC(=O)N3CCN(c4ccccc4)CC3)n21	ALDH1A1 inh inconclusive
CC(C)N(C(=O)COC(=O)c1cccc(C(=O)OCC(=O)N(C(C)C)C(C)C)n1)C(C)C	none (no result: HPGD block)
CCOc1ccccc1-n1nnnc1SCC(=O)NCc1ccco1	ALDH1A1 inh inconclusive (no result: HttQ103 aggreg, HPGD block, HTT ATP protect)
CCSC1(SCC)N=C(N)C2(C#N)C(c3ccc(OC)c(OC)c3OC)C12C#N (centres undefined)	HttQ103 aggreg inconclusive, ALDH1A1 inh inconclusive, JMJD2E inh inconclusive, HPGD block 8.9µM
Cc1cc(=S)[nH]c2ccccc12	ALDH1A1 inh inconclusive, HPGD block 14µM
Fc1ccccc1C1c2cccn2CCN1C(=S)Nc1cccc(Br)c1 (centres undefined)	ALDH1A1 inh inconclusive, JMJD2E inh inconclusive (no result: HPGD block)
Cc1ccc(O)c(-c2cc(C(=O)Nc3ccc(S(=O)(=O)Nc4nc(C)cc(C)n4)cc3)[nH]n2)c1	HPGD block 0.891µM (no result: HTT ATP protect)
Cc1ccc(OCCNC(=O)/C=C/c2ccco2)cc1C	ALDH1A1 inh 11µM (no result: HPGD block)
CCOC(=O)C1CCCN(C(=O)/C=C/c2ccc(Cl)cc2)C1 (centres undefined)	HttQ103 aggreg inconclusive (no result: HPGD block)
COc1ccc(/C=C2\NC(=S)N(CC3CCCO3)C2=O)c(OC)c1C (centres undefined)	ALDH1A1 inh 0.45µM
C=CS(=O)(=O)c1ccc(Oc2ccc(S(=O)(=O)C=C)cc2)cc1	ALDH1A1 inh 0.032µM (no result: HttQ103 aggreg)
O=C(COc1c(Br)cc(Br)c2cccnc12)Nc1ccccc1F	none (no result: HPGD block)
Cc1c(C(=O)NCCN2CCOCC2)oc2ccc(S(=O)(=O)N3CCCCCC3)cc12	ALDH1A1 inh 25µM
COC(=O)C1=C(N)OC2=C(C(=O)CC(C)(C)C2)C1c1cccs1 (centres undefined)	HPGD block 22.4µM
COc1ccc(CC(=O)Nc2ccc(S(=O)(=O)NCC3CCCO3)cc2)cc1 (centres undefined)	HttQ103 aggreg inconclusive, ALDH1A1 inh 10µM, HPGD block 22µM
CCc1cc2c(=O)n(Cc3ccco3)c(SCc3c(C)noc3C)nc2s1	ALDH1A1 inh 22.4µM
CC(C)Cc1nc(SCc2cccnc2)c2c(=O)n(C)c(=O)n(C)c2n1	ALDH1A1 inh 7.1µM (no result: HPGD block, HTT ATP protect)
CC(=O)C1=C(C)NC(SCC(=O)c2ccc(F)cc2)=C(C#N)C1CC(C)C (centres undefined)	HPGD block 22µM (no result: HTT ATP protect)
CC(C)Cn1c(SCC(=O)NCc2ccc(Cl)cc2)nnc1-c1cccc(S(=O)(=O)N2CCOCC2)c1	none
S=C(c1ccc(N2CCCC2)cc1)N1CCCCC1	CBFb-RUNX1 inh inconclusive, ALDH1A1 inh 20µM, HPGD block 14µM
NCCCCN	CBFb-RUNX1 inh inconclusive (no result: HttQ103 aggreg)
CC(=O)Nc1cccc(Oc2cc(C#N)c(C#N)cc2N2CCCCCC2)c1	HttQ103 aggreg inconclusive, ALDH1A1 inh inconclusive, JMJD2E inh inconclusive, HPGD block inconclusive
O=S(=O)(CCN1CCN(C(c2ccccc2)c2ccccc2)CC1)C(F)(F)F	HttQ103 aggreg inconclusive, ALDH1A1 inh 0.355µM, HTT ATP protect inconclusive
CCOC(=O)CC(=O)CSc1ncnc2c1oc1ccccc12	HPGD block 14.1µM
Cn1c(-c2cc(Br)ccc2O)n[nH]c1=S	JMJD2E inh inconclusive, HPGD block 14.1µM
Cc1ccc2cc(C(c3nnnn3Cc3ccccc3)N3CCN(c4ccccc4)CC3)c(=O)[nH]c2c1 (centres undefined)	ALDH1A1 inh 25.1µM, JMJD2E inh inconclusive
N=C(c1ccc([N+](=O)[O-])cc1)N1CCCCCC1	none (no result: HPGD block)
COc1ccnc(CSC(N)=Nc2cccc(C(F)(F)F)c2)c1	ALDH1A1 inh 20µM, JMJD2E inh inconclusive (no result: HTT ATP protect)
O=C(c1csnn1)N1CCC[C@@]2(CCN(Cc3cc(C(F)(F)F)cc(C(F)(F)F)c3)C2)C1	ALDH1A1 inh inconclusive (no result: HttQ103 aggreg, CBFb-RUNX1 inh, JMJD2E inh)
O=C(Nc1nnc(COc2ccc(Cl)cc2)s1)c1cccs1	ALDH1A1 inh 10µM, HPGD block 25µM
Cc1c(C(=O)NCc2cccs2)oc2ccccc12	CBFb-RUNX1 inh inconclusive
